{"source": "PubChem BioAssay AID1476", "about": "(National Center for Advancing Translational Sciences (NCATS), 2009)", "note": "Among all 200,000 compounds or so, about 4,500 (2.2%) were called active. About 12% were inconclusive and are not listed. This is one part of a sample in which actives are shown more often than they occur. Values without a mark were called inactive. Calls follow the shape of the dose curve; as a rule, active = well fitted inhibition curve with a large enough effect; inconclusive = small, poorly fitted or top-dose-only effect, or effect the other way; inactive = flat fitted curve, though single readings scatter. Potency is read from the fitted curve at half-maximal effect.", "data": [{"target": "Cruzipain (Trypanosoma cruzi) (UniProt P25779)", "sequence (P25779 123-467 limits assumed)": "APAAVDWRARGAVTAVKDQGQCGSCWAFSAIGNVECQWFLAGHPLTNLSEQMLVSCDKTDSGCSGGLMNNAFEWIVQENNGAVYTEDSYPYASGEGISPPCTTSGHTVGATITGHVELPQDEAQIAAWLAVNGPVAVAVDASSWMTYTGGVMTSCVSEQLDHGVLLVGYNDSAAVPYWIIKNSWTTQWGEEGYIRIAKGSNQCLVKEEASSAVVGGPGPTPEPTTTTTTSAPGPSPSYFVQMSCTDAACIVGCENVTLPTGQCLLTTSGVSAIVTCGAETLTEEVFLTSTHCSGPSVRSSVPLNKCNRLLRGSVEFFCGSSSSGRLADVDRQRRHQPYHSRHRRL", "assay": "qHTS Assay for Promiscuous and Specific Inhibitors of Cruzain (without detergent); also: nearly all actives have a fitted effect of over 40% in size;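 as to max response, negative = inhibition: plate controls were enzyme without inhibitor for no effect and buffer without enzyme for full effect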", "settings": "purified cruzain, Z-FR-AMC fluorescence, no detergent", "method_in_brief": "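Detergent-free condition (0.00005% Triton X-100) in acetate buffer pH 5.5 with DTT. 1.5 nM enzyme and compound were pre-mixed 15 min, then 2 uM Z-FR-AMC substrate added; reaction progress from fluorescence change between first and third reads (60 s).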", "units": {"max response, negative = inhibition": "%"}, "values": [{"smiles": "CC(NC(=S)Nc1ccc(S(N)(=O)=O)cc1)c1ccc2c(c1)OCO2", "note": "(stereo unspecified)", "max response, negative = inhibition": -22.3}, {"smiles": "Cc1ccc(NC(=O)CSc2nc3c(c(=O)[nH]2)CN(Cc2ccc4c(c2)OCO4)CC3)cc1C", "max response, negative = inhibition": -8.7}, {"smiles": "N#CC1=C(SCc2ccc(C#N)cc2)N=C(N)C(c2nc(-c3ccccc3)cs2)C12CCCCC2", "note": "(stereo unspecified)", "Potency": "10 µM (active)"}, {"smiles": "CCOc1ccc(CNC(=O)CCC(=O)N2CCSc3ccccc32)cc1", "max response, negative = inhibition": 1.55}, {"smiles": "COc1cc(/C=N/O)ccc1OCc1ccc([N+](=O)[O-])cc1", "max response, negative = inhibition": 0.78}, {"smiles": "Cc1ccc(NC(=O)Cn2c(=O)n(-c3ccccc3)c(=O)c3c4c(sc32)CCCC4)cc1", "max response, negative = inhibition": -7.31}, {"smiles": "CCOCCCNC(=O)c1ccc2nc(CCc3ccccc3)oc2c1", "max response, negative = inhibition": -6.83}, {"smiles": "COc1cc(NC(=O)Nc2ccc(C)cc2)cc([N+](=O)[O-])c1", "max response, negative = inhibition": -24.4}, {"smiles": "CCOc1ccc(Nc2oc(/C=C/c3ccc(F)cc3)nc2C#N)cc1", "max response, negative = inhibition": -13.4}, {"smiles": "CCOC(=O)c1cc2c(=O)n3ccccc3nc2n(CCCOC)c1=NC(=O)C(C)(C)Oc1ccc(Cl)cc1", "max response, negative = inhibition": 4}, {"smiles": "Cc1cc(Br)ccc1NC(=O)Cn1cnc2sc(C)c(S(=O)(=O)N3CCN(C)CC3)c2c1=O", "max response, negative = inhibition": -2.69}, {"smiles": "COc1cc(CN(CC2CCCO2)C(=O)c2ccccc2F)cc(OC)c1OC", "note": "(stereo unspecified)", "max response, negative = inhibition": 17.1}, {"smiles": "O=C(NCCOc1ccccc1)c1ccccc1", "max response, negative = inhibition": -3.94}, {"smiles": "COc1ccc(NC(=O)CSc2nc3ncccc3[nH]2)c(OC)c1", "max response, negative = inhibition": -7.09}, {"smiles": "Cc1csc(NC(=O)c2ccc(-c3ccc(Cl)cc3Cl)o2)n1", "Potency": "10 µM (active)"}, {"smiles": "CCOC(=O)N1CCN(Cc2oc(CO)cc(=O)c2O)CC1", "Potency": "1.58 µM (active)"}, {"smiles": "O=C(NCCc1csc(-c2ccc(C(F)(F)F)cc2)n1)C(=O)Nc1ccc(F)c(Cl)c1", "max response, negative = inhibition": -2.67}, {"smiles": "CCn1c(C)c(C)c2cc(C(=O)N3CCN(c4cccc(C)c4C)CC3)ccc21", "max response, negative = inhibition": -25.1}, {"smiles": "COc1ccc(S(=O)(=O)N(C)CC(=O)Nc2ccc3c(c2)OCCO3)cc1OC", "max response, negative = inhibition": -3.41}, {"smiles": "COc1ccccc1NC(=O)CCC(=O)N1CC(C)Oc2ccc(C)cc21", "note": "(stereo unspecified)", "max response, negative = inhibition": -1.12}, {"smiles": "CC(C)CC(NS(=O)(=O)c1ccc2c(c1)oc(=O)n2C)C(=O)NCc1ccccc1Cl", "note": "(stereo unspecified)", "max response, negative = inhibition": -14}, {"smiles": "CN(C)CCNC(=O)/C(=C/c1cccc([N+](=O)[O-])c1)NC(=O)c1ccccc1", "max response, negative = inhibition": -6.18}, {"smiles": "COCCNC(=O)COc1ccccc1C", "max response, negative = inhibition": -9.1}, {"smiles": "CCCCCCC(=O)Nc1nc(C)c(-c2csc(Nc3cccc(OC)c3)n2)s1", "Potency": "10 µM (active)"}, {"smiles": "Cc1cc(C(=O)CSc2nc(N)cc(=O)[nH]2)c(C)n1CCc1ccc(Cl)cc1", "Potency": "12.6 µM (active)"}, {"smiles": "COC(=O)c1sccc1NC(=O)c1cc(OC)c(OC)c(OC)c1", "max response, negative = inhibition": 13.7}, {"smiles": "CC(C)NC(=O)CSc1nnc(COc2ccccc2Cl)o1", "max response, negative = inhibition": -5.33}, {"smiles": "COc1ccc(NC(=O)CCNS(=O)(=O)c2ccc3c(c2)CCCC(=O)N3)cc1Cl", "max response, negative = inhibition": -2.51}, {"smiles": "CCCC12CN3CC(CCC)(CN(C1)C3c1c[nH]c3ccc(OC)cc13)C2=O", "note": "(stereo unspecified)", "max response, negative = inhibition": 15.7}, {"smiles": "CCOc1ccccc1NC(=O)CCc1ccc(C)o1", "max response, negative = inhibition": 8.1}, {"smiles": "O=C(NCCc1ccccc1)c1ccc2c(c1)N(Cc1ccccc1)C(=O)c1ccccc1S2(=O)=O", "Potency": "20 µM (active)"}, {"smiles": "CCOC(=O)c1ccc(NC(=O)CC2C(=O)N(c3cccc(OC)c3)C(=O)N2C2CCCCC2)cc1", "note": "(stereo unspecified)", "max response, negative = inhibition": -1.66}, {"smiles": "CCOC(=O)Cn1c(N)c(C(=O)OC)sc1=S", "max response, negative = inhibition": -4.92}, {"smiles": "CCOC(=O)C1=C(O)CSC1=Nc1cccc(Cl)c1", "max response, negative = inhibition": -9.26}, {"smiles": "COc1ccc(OC)c(-n2nnc3c(sc4nc(C)c(Br)c(C)c43)c2=O)c1", "max response, negative = inhibition": 15.9}, {"smiles": "Cc1cccc(NC(=O)c2nnn(CC(=O)Nc3ccc(C(C)C)cc3)c2N)c1C", "Potency": "20 µM (active)"}, {"smiles": "CC(=O)Nc1cccc(NC(=O)c2c(-c3ccccc3)noc2C)c1", "max response, negative = inhibition": 2.43}, {"smiles": "COc1cccc(C(=O)Nc2ccc(N3CCCC3)cc2)c1", "max response, negative = inhibition": -20.3}, {"smiles": "O=C(NC(=S)Nc1cc(C(F)(F)F)ccc1N1CCOCC1)c1ccc(-c2cccc(Cl)c2)o1", "Potency": "10 µM (active)"}, {"smiles": "Cc1cccc(NC(=O)COc2ccccc2C)n1", "max response, negative = inhibition": 10.4}, {"smiles": "Cc1ccc2nc(COc3cccc(NC(=O)c4ccccc4Cl)c3)cc(=O)n2c1", "max response, negative = inhibition": -3.57}, {"smiles": "O=C(CSc1nc2ccccc2o1)N1CCN(c2ccccc2)CC1", "max response, negative = inhibition": -4.7}, {"smiles": "COc1cccc(NC(=O)C(C)Oc2ccccc2)c1", "note": "(stereo unspecified)", "max response, negative = inhibition": 2.56}, {"smiles": "COc1cc(OC)c2c(-c3cccc(-c4cccc(N)c4)c3)cc(=O)oc2c1", "Potency": "11.2 µM (active)"}, {"smiles": "Cc1ccc(C(=O)NCCSc2c(C)[nH]c3ccccc23)cc1C", "max response, negative = inhibition": 13.2}, {"smiles": "COc1ccc(Br)cc1C1CC(=O)Nc2c1c(C)nn2-c1nc(C)cc(C)n1", "note": "(stereo unspecified)", "max response, negative = inhibition": 3.34}, {"smiles": "CC(C)NC(=O)C(=O)NCCN1CCN(S(=O)(=O)c2ccc(Cl)cc2)CC1", "max response, negative = inhibition": -2.28}, {"smiles": "Cc1nn(-c2ccccn2)c2c1C(c1ccncc1)C1=C(CC(C)(C)CC1=O)N2", "note": "(stereo unspecified)", "max response, negative = inhibition": -9}, {"smiles": "N#CCSc1nc2ccccc2c(=O)n1-c1ccccc1", "max response, negative = inhibition": 3.22}, {"smiles": "Clc1ccccc1SCc1nc2ccccc2[nH]1", "max response, negative = inhibition": -0.47}, {"smiles": "COc1cc2c(cc1OC)C(COc1ccc(F)cc1)N(C(=O)c1ccccc1F)CC2", "note": "(stereo unspecified)", "max response, negative = inhibition": 28.1}, {"smiles": "O=C(COc1ccccc1F)NNC(=O)c1ccc(N2CCCCC2)c([N+](=O)[O-])c1", "max response, negative = inhibition": -11.1}, {"smiles": "Cc1[nH]c2ccccc2c1C(=O)COC(=O)C(C)C", "max response, negative = inhibition": 3.26}, {"smiles": "CC1Cc2ccccc2N1C(=O)CSc1nc2ccccc2o1", "note": "(stereo unspecified)", "max response, negative = inhibition": -7.1}, {"smiles": "c1ccc(CSc2nnc(-c3ccco3)c(-c3ccco3)n2)cc1", "Potency": "15.8 µM (active)"}, {"smiles": "Cc1nc(-c2ccc(NC(=O)c3cccs3)cc2)cs1", "max response, negative = inhibition": -25.5}]}]}
